Reference: the supplement of paper PMC13380429

How the values were obtained:
[1] = tested on: Vero E6 infected with SARS-CoV-2; assay: morphology score (similarity to uninfected cells); higher = more like uninfected cells; details: 24 h
[2] = tested on: Vero E6 infected with SARS-CoV-2; assay: SARS-CoV-2 infection rate relative to infected DMSO; higher = more infection, active = 60 or less; details: 24 h

SMILES	morphology score [1]	SARS-CoV-2 infection rate [2]
Cl/C(=C\n1cncn1)c1ccc(Cl)cc1Cl [loreclezole] (10 µM)	0.0913	102% (inactive)
NC(=O)c1ccc(F)c2c1C[C@@H](N(C1CCC1)C1CCC1)CO2 [robalzotan] (10 µM)	0.00904	100% (inactive)
C=CC(=O)N1CCN(C(=O)CNc2cc(I)c(Cl)cc2O)CC1 [K-Ras(G12C)-inhibitor-12] (10 µM)	-0.138	111% (inactive)
COc1ccc(Cl)c(Nc2nc3ccccc3nc2NS(=O)(=O)c2cccc(NC(=O)C(C)(C)N)c2)c1 [pilaralisib] (10 µM)	0.0424	103% (inactive)
O=C1NC(O)CCN1[C@@H]1O[C@H](CO)[C@@H](O)[C@H]1O (some centres undefined) [tetrahydrouridine] (10 µM)	0.167	103% (inactive)
Cc1c(Cc2ccc3ccccc3n2)c2cc(F)ccc2n1CC(=O)O (10 µM)	0.0108	102% (inactive)
COc1cc2ncnc(Nc3ccc(F)c(Cl)c3)c2cc1NC(=O)/C=C/CN1CCCCC1 [dacomitinib] (0.833333 µM)	-0.0483	103% (inactive)
Cc1nc(C#Cc2ccnc(Cl)c2)c(C)n1-c1ccc(F)cc1 [basimglurant] (10 µM)	0.114	112% (inactive)
O=C(O)c1cnn(-c2nc3cc(OC(F)(F)F)c(Cl)cc3[nH]2)c1 (10 µM)	0.316	88.5% (inactive)
C[C@H](NC[C@H](O)CP(=O)(O)CC1CCCCC1)c1ccc(Cl)c(Cl)c1 (10 µM)	-0.206	114% (inactive)
Oc1c(I)cc(I)c(O)c1I [riodoxol] (10 µM)	0.0583	107% (inactive)
CCN(CC)C(=O)c1ccc(C2=CC3(CCNCC3)Oc3cccc(O)c32)cc1 (10 µM)	0.006	122% (inactive)
N[C@H]1C(O)O[C@H](CO)[C@@H](O)[C@@H]1O (mixture of isomers) [glucosamine] (10 µM)	-0.0432	105% (inactive)
N=C(N)N [guanidine] (0.833333 µM)	-0.293	118% (inactive)
O=C(O)CCC(=O)c1ccc(-c2ccccc2)cc1 [fenbufen] (10 µM)	-0.0471	104% (inactive)
O=C(NCCCN1CCOCC1)c1ccc(Cl)cc1 [eprobemide] (10 µM)	-0.0432	108% (inactive)

SMILES	morphology score [1]	SARS-CoV-2 infection rate [2]
CCCCCCCCCCOc1cc2c(O)c(C(=O)OCC)cnc2cc1OCC [decoquinate] (10 µM)	0.147	101% (inactive)
CCOC1O[C@H]([C@@H](COCc2ccccc2)OCc2ccccc2)[C@H](OCc2ccccc2)[C@H]1O (some centres undefined) [tribenoside] (10 µM)	-0.0493	102% (inactive)
Nc1ccccc1S(N)(=O)=O [2-aminobenzenesulfonamide] (10 µM)	-0.162	108% (inactive)
CC[C@H]1CN2CCc3cc(OC)c(OC)cc3[C@@H]2C[C@@H]1C[C@H]1NCCc2cc(OC)c(OC)cc21 [emetine] (0.833333 µM)	-0.193	108% (inactive)
CC[C@H]1[C@@H](O)[C@@H]2[C@H](CC[C@]3(C)[C@@H]([C@H](C)CCOS(=O)(=O)O)CC[C@@H]23)[C@@]2(C)CC[C@@H](O)C[C@@H]12 (10 µM)	-0.0685	106% (inactive)
O=C(N[C@H]1CN2CCC1CC2)c1ccc(Cl)cc1 (10 µM)	-0.0585	99.5% (inactive)
c1ccc2sc(SNC3CCCCC3)nc2c1 [N-cyclohexyl-2-benzothiazolesulfenamide] (10 µM)	-0.00896	106% (inactive)
NCCCNCCSP(=O)(O)O [amifostine] (10 µM)	0.164	100% (inactive)
Nc1ccn([C@@H]2CS[C@H](CO)O2)c(=O)n1 [lamivudine] (10 µM)	-0.00863	102% (inactive)
CNC(=O)c1c(I)c(C(=O)NCC(=O)Nc2c(I)c(C(=O)O)c(I)c(C(=O)NCCO)c2I)c(I)c(N(C)C(C)=O)c1I [ioxaglic-acid] (10 µM)	0.0564	104% (inactive)
COc1ccc(C2CNC(=O)NC2)cc1O[C@H]1C[C@@H]2CC[C@H]1C2 [atizoram] (10 µM)	0.369	93.5% (inactive)
N[C@@H](Cc1cc(-c2ccc(Cl)cc2Cl)cc(CP(=O)(O)O)c1O)C(=O)O (10 µM)	-0.167	107% (inactive)
CC(C)(O)CC[C@@H](O)[C@](C)(O)[C@H]1CC[C@@]2(O)C3=CC(=O)[C@@H]4C[C@@H](O)[C@@H](O)C[C@]4(C)[C@H]3CC[C@]12C [20-hydroxyecdysone] (10 µM)	0.0401	108% (inactive)
CC(NC(C)(C)C)C(=O)c1cccc(Cl)c1 (centres undefined) [bupropion] (10 µM)	0.00981	96.5% (inactive)
CCCn1cnc2c1c(=O)n(CCCCC(C)=O)c(=O)n2C [propentofylline] (10 µM)	0.065	102% (inactive)
c1ccc(Oc2cccnc2)cc1 (10 µM)	0.0741	103% (inactive)
